Measurements published in publication PMC5540273 (PLoS ONE, 2017).

Tested on: PRKD2
Settings: concentration: 1 μM, replicates: in singlicate; n = 1
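Further: KINOMEscan kinase panel screen.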

Row | SMILES | %Inh [%]
1 | COc1ccc(Nc2ncc(C#N)c(Nc3ccccc3C(N)=O)n2)cc1N1CCN(C)CC1.Cl [GSK1558669] | 89
2 | O=C(Nc1cccc(-c2nn3ncccc3c2-c2ccnc(Nc3cccc(C(F)(F)F)c3)n2)c1)c1c(F)cccc1F [GSK299495] | 0
3 | Cc1cccc(-c2nc(Nc3ccc4ncsc4c3)c3ccccc3n2)n1 [GW867588] | 99.8
4 | Cl.Nc1ncnc2occ(-c3ccc(NC(=O)Nc4cc(C(F)(F)F)ccc4F)cc3)c12 [SB-707548] | 20
5 | C[C@@H](Oc1cc(-n2cnc3ccc(NC(=O)NC(C)(C)C)cc32)sc1C(N)=O)c1ccccc1Cl [GSK346294] | 14
6 | c1ccc(-c2cc(-c3c[nH]nc3-c3ccccn3)ccn2)cc1 [GW576604] | 49
7 | Cc1nnc(-c2ccc3occ(-c4ccc(C(C)O)cc4)c3c2)o1 (stereo not shown) | 20
8 | CC(C)Oc1ccc2c(-c3ccnc(Nc4ccc(N5CCN(C)CC5)cc4)n3)cnn2n1 [GW696155] | 97.6
9 | NS(=O)(=O)c1cccc(-c2ccc3ncc(N4CCOCC4)nc3c2)c1 [GSK1535721] | 20
10 | Fc1ccc(-c2ncn(CCCN3CCOCC3)c2-c2ccccn2)cc1 [SB-211742] | 31
11 | CN(C1=C(c2ccccc2)C(=O)NC1=O)c1ccccc1 [SB-334860] | 14
12 | CCc1nc(-c2cccc(C)c2)c(-c2ccnc(NCc3ccccc3)c2)s1 | 13
13 | O=C(NCCNc1ccnc(Nc2ccc(F)cc2)n1)Nc1ccccc1F [GSK1379880] | 0
